# Reference: PubChem BioAssay (NCATS)
# A number with no mark means an inactive call. Calls follow the shape of the dose curve; as a rule, active = well fitted curve in the direction sought with a large enough effect; inconclusive = small, poorly fitted or top-dose-only effect, or another doubt; inactive = no such curve, though single readings can be large; an effect the other way counts as inactive or inconclusive. Inconclusive results are not listed.
# Target: Ferritin light chain (Equus caballus) (UniProt P02791)
# Experiment: qHTS Validation Assay for Identification of Novel General Anesthetics (AID 2323); also: % is scaled to controls: 0 for no effect and ±100 for the full control effect
# Details: horse apoferritin, anesthetic-site fluorescent probe displacement; series mostly up to 76.9 µM; activity change, negative = inhibition: at the top concentration
# Outline: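 Apoferritin from horse spleen (10 uM) was mixed with 1-aminoanthracene at 50% saturation in PBS, then compounds were added. After 10 min at room temperature, fluorescence was read (ex 380 nm, em 535 nm) and normalized to free-probe and complex controls.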
# Sequence of Ferritin light chain (Equus caballus) (P02791 2-175 limits assumed): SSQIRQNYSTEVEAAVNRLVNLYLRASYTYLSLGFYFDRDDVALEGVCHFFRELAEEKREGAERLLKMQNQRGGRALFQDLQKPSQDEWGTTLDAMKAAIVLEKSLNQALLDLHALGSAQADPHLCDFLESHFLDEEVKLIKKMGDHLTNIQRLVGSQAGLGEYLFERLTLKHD
row,Structure (SMILES),"activity change, negative = inhibition [%]"
1,Fc1cccc(/C=N/N=C/c2cccc(F)c2)c1,-10.7
2,CC(C)(C)c1ccc(S(=O)(=O)/C=C/C#N)cc1,-17.3
3,CN[C@H](CC(C)C)C(=O)N[C@H]1C(=O)N[C@@H](CC(N)=O)C(=O)N[C@H]2C(=O)N[C@H]3C(=O)N[C@H](C(=O)N[C@H](C(=O)O)c4cc(O)cc(O)c4-c4cc3ccc4O)[C@H](O)c3ccc(c(Cl)c3)Oc3cc2cc(c3O[C@@H]2O[C@H](CO)[C@@H](O)[C@H](O)[C@H]2O[C@H]2C[C@](C)(N)[C@H](O)[C@H](C)O2)Oc2ccc(cc2Cl)[C@H]1O,-6.91
4,COc1ccccc1N1CCN(CCCCNS(=O)(=O)c2cccc3c(N(C)C)cccc23)CC1,320
5,CC(C)Cc1ccc([C@H](C)C(=O)O)cc1,-8.72
6,CN1CCc2cccc3c2C1Cc1ccc(O)c(O)c1-3 (stereo unspecified),35.2
7,CN1CCc2ccccc2Cc2[nH]c3ccccc3c2CC1,17.9
8,CC(=O)N[C@H](C(=O)O)C(C)(C)SN=O,-3.55
9,O=C(/C=C/c1ccc(O)c(O)c1)OCCc1ccccc1,-7.87
10,Cc1cc(NC(=O)Nc2ccc3c(ccn3C)c2)sn1,-8.14
11,O=C(O)CC[C@@H](C(=O)O)N1C(=O)c2ccccc2C1=O,-3.21
12,CN(C)CCC(c1ccc(Cl)cc1)c1ccccn1 (stereo unspecified),-0.223
13,C=CC(N)CCC(=O)O (stereo unspecified),-3.02
14,CCCN(CC1CC1)c1nc(C)nc(Nc2c(Cl)cc(Cl)cc2Cl)c1Cl,73.2
15,CN(C)c1nc(N)c(C(=O)N=C(N)N)nc1Cl,-11.2
16,CN1CCc2cc(O)c(O)cc2C(c2ccccc2)C1 (stereo unspecified),-5.59
17,CCN1/C(=C/C(C)=O)Sc2ccc(OC)cc21,-12.6
18,NCCNC(=O)c1ncsc1-c1cccc(F)c1,-2.69
19,CCCn1c(=O)c2[nH]c(-c3ccc(OCC(=O)NCCN)cc3)nc2n(CCC)c1=O,64.2

row,Structure (SMILES),"activity change, negative = inhibition [%]"
1,Ic1ccc(N2CCN(Cc3c[nH]c4ncccc34)CC2)cc1,29.4
2,COc1ccc(/C=C/C(=O)Nc2ccccc2C(=O)O)cc1OC,-7.31
3,O=C(O)[C@@H]1C[C@@H](C(=O)O)N1,-5.84
4,O=C1NC(O)=NC1(c1ccccc1)c1ccccc1,-5.17
5,COc1cc(C(O)CO)ccc1OS(=O)(=O)O (stereo unspecified),-7.96
6,CC(C)(C)NCC(O)COc1nsnc1N1CCOCC1 (stereo unspecified),-6.08
7,NO,-8.93
8,COc1cc2nc(N3CCN(C(=O)OCc4ccccc4)C(C(=O)NC(C)(C)C)C3)nc(N)c2cc1OC (stereo unspecified),5.57
9,OC[C@H]1O[C@@H](n2cnc3c(NC4CCCCC4)ncnc32)[C@H](O)[C@@H]1O,-10.6
10,O=c1[nH]c2cc([N+](=O)[O-])c([N+](=O)[O-])cc2[nH]c1=O,-14.9
11,c1ccc(-c2ccccn2)nc1,-0.962
12,CCCCN1CCC(n2c(=O)[nH]c3ccccc32)CC1,-1.69
13,Oc1cc(O)cc(/C=C/c2ccc(O)c(O)c2)c1,382
14,O=C(O)CNC(=O)C(CS)Cc1ccccc1 (stereo unspecified),-8.08
15,O=C(O)c1cc(=O)c2ccccc2[nH]1,-5.44
16,COc1ccc(NC(=O)/C=C/c2ccc(Cl)cc2)cc1,-3.01
17,Cn1c(=O)c2[nH]c(-c3ccccc3)nc2n(C)c1=O,322
18,OCC1O[C@H](O)C(Cl)C(O)C1O (stereo partly specified),-1.79
19,O=C(O)[C@@H]1C[C@H](C(=O)O)N1,-3.96

# Target: ATP-dependent DNA helicase Q1 (Homo sapiens) (UniProt P46063)
# Experiment: qHTS Validation Assay for Inhibitors of RecQ-Like Dna Helicase 1 (RECQ1) (AID 2353);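 also: plate controls were DMSO vehicle for no effect and enzyme-free control for full effect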
# Details: recombinant RECQ1 helicase DNA unwinding assay; series mostly up to 25.6 µM; activity change, negative = inhibition: at the top concentration
# Outline: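 RECQ1T1 50 nM; forked duplex (20 bp + 30-nt ss tails) 200 nM, ATP 2 mM final; pH 8.0, 2 mM MgCl2, 2.5 ug/ml poly(dI-dC); 15 min compound preincubation; discontinuous kinetic read over 2 h at RT.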
# Sequence of ATP-dependent DNA helicase Q1 (Homo sapiens) (P46063 whole entry, looked up): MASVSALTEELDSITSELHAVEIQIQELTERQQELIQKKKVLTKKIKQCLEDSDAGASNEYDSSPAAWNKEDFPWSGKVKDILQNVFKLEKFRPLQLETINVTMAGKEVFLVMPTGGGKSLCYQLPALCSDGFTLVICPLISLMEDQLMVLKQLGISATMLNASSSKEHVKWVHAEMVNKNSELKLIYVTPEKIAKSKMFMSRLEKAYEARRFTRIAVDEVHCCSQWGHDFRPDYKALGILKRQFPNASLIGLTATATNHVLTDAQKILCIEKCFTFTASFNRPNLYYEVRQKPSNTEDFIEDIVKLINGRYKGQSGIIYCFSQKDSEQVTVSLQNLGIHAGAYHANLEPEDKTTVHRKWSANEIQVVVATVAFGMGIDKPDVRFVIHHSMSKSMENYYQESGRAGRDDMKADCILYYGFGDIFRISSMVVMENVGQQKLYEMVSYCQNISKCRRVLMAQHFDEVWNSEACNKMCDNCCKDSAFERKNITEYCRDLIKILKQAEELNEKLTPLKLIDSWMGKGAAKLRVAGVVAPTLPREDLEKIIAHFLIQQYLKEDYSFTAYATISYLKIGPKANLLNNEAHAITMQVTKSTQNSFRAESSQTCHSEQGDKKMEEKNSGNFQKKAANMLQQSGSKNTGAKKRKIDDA
row,Structure (SMILES),"activity change, negative = inhibition [%]"
1,Fc1cccc(/C=N/N=C/c2cccc(F)c2)c1,0.215
2,CC(C)(C)c1ccc(S(=O)(=O)/C=C/C#N)cc1,-0.435
3,COc1ccccc1N1CCN(CCCCNS(=O)(=O)c2cccc3c(N(C)C)cccc23)CC1,-5.16
4,CC(C)Cc1ccc([C@H](C)C(=O)O)cc1,1.1
5,CN1CCc2ccccc2Cc2[nH]c3ccccc3c2CC1,1.79
6,CC(=O)N[C@H](C(=O)O)C(C)(C)SN=O,-0.542
7,O=C(/C=C/c1ccc(O)c(O)c1)OCCc1ccccc1,-13.2
8,Cc1cc(NC(=O)Nc2ccc3c(ccn3C)c2)sn1,-9.39
9,CN(C)CCC(c1ccc(Cl)cc1)c1ccccn1 (stereo unspecified),-0.867
10,C=CC(N)CCC(=O)O (stereo unspecified),-7.34
11,CCCN(CC1CC1)c1nc(C)nc(Nc2c(Cl)cc(Cl)cc2Cl)c1Cl,-5.73
12,CN1CCc2cc(O)c(O)cc2C(c2ccccc2)C1 (stereo unspecified),-0.77
13,CCN1/C(=C/C(C)=O)Sc2ccc(OC)cc21,0.965
14,NCCNC(=O)c1ncsc1-c1cccc(F)c1,-3.46
15,CCCn1c(=O)c2[nH]c(-c3ccc(OCC(=O)NCCN)cc3)nc2n(CCC)c1=O,-8.23
16,Ic1ccc(N2CCN(Cc3c[nH]c4ncccc34)CC2)cc1,-1.52
17,O=C(O)[C@@H]1C[C@@H](C(=O)O)N1,-5.65
18,COc1cc(C(O)CO)ccc1OS(=O)(=O)O (stereo unspecified),-3.01
19,CC(C)(C)NCC(O)COc1nsnc1N1CCOCC1 (stereo unspecified),-6.6
20,NO,-4.73
21,COc1cc2nc(N3CCN(C(=O)OCc4ccccc4)C(C(=O)NC(C)(C)C)C3)nc(N)c2cc1OC (stereo unspecified),3.04
22,OC[C@H]1O[C@@H](n2cnc3c(NC4CCCCC4)ncnc32)[C@H](O)[C@@H]1O,-1.01
23,c1ccc(-c2ccccn2)nc1,-5.18
24,CCCCN1CCC(n2c(=O)[nH]c3ccccc32)CC1,-1.23
25,Oc1cc(O)cc(/C=C/c2ccc(O)c(O)c2)c1,-9.86
26,O=C(O)CNC(=O)C(CS)Cc1ccccc1 (stereo unspecified),-4.62
27,COc1ccc(NC(=O)/C=C/c2ccc(Cl)cc2)cc1,-7.06
28,OCC1O[C@H](O)C(Cl)C(O)C1O (stereo partly specified),-0.499
